Most compounds without a hit are left out; they make up all but 4.3% or so of the library.
esBAF inh: SWI/SNF esBAF complex inhibition | mouse ES cells, Bmi1-luciferase knock-in reporter, 24 h; 100% = twice the neutral-well signal | reporter increase, % at 12.5 µM | actives 2% (n = 350,000) | AID 602393; in the data active = activation above about 40%; inconclusive = no clear call, values can overlap the other calls;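 note: 0% = median of the plate's neutral control wells and 100% = double that signal; a rise in the Bmi1 reporter signal indicates esBAF inhibition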
MLL AF4-AF9 inh: blocks AF4 peptide binding to human AF9; P42568; AlphaScreen, biotin-AF4 peptide binding to FLAG-AF9; inhibition, % at 10 µM; actives 0.47% (n = 350,000);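 active = every replicate reaching a set inhibition limit, whatever the replicate mean, cut at about 25% in these data; inconclusive = mean inhibition reaches that limit but some replicates miss it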;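 note: 0% = plate neutral control median and 100% = total signal loss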
Target sequence (P42568 whole entry, looked up): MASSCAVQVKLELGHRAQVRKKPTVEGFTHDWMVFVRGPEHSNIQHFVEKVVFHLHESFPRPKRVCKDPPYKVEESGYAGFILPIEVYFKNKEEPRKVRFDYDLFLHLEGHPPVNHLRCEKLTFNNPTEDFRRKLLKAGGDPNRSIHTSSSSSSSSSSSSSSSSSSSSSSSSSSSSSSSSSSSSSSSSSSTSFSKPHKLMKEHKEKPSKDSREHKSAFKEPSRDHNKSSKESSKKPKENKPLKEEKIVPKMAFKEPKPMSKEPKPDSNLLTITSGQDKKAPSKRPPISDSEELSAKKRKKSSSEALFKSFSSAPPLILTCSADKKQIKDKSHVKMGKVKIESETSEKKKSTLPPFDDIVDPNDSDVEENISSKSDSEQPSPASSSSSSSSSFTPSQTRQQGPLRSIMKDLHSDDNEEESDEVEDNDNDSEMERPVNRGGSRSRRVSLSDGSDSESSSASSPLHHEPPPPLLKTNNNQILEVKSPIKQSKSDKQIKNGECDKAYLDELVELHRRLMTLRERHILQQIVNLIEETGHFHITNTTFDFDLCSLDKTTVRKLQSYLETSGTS
FGF22 binding: shifts melting point of recombinant human FGF22; Q9HCT0; recombinant FGF22 thermal shift, SYPRO orange fluorescence; percent of sucrose octasulfate shift, DMSO zero; activity (Tm shift, normalised), % at 9.99 µM; actives 1.5% (n = 340,000); AID 651658;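 active = mean Tm shift, scaled 0 neutral to 100 positive control, at about 1.3% or above, every replicate too, limit read from the data; inconclusive = no clear call, values can overlap the other calls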
Wnt act: activates Wnt/beta-catenin signaling in a reporter cell assay; activator, plate reader; activation, % at 9.35 µM; actives 1.2% (n = 300,000); in the data active = activation above about 30%, passing the limit was not always enough; inconclusive = no clear call, values can overlap the other calls;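 note: 0% = neutral control wells and 100% = positive control wells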
SMARCA2 activ: SMARCA2 function activation, primary screen; MG213 cells, MMTV-luciferase reporter, dexamethasone, overnight; activation, % at 9.1 µM; actives 1% (n = 370,000); AID 652017; in the data active = activation above about 7.8%;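 note: 0% = vehicle wells and 100% = reference activator wells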
MITF act: increases MITF-driven TRPM1 promoter luciferase signal; actives 0.75% (n = 300,000); SK-MEL-5 TRPM1-promoter luciferase, 24 h; % of positive control, neutral wells = 0; activation, % at 12.5 µM; AID 588334;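 active = mean activation of at least 80% with every replicate also reaching 80%; inconclusive = mean reaches 80% but some replicate falls short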;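 note: 0% = neutral control wells and 100% = parthenolide positive control wells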
The depositor's hits bear a star; ? = inconclusive; / = no result given.

SMILES	esBAF inh	MLL AF4-AF9 inh	FGF22 binding	Wnt act	SMARCA2 activ	MITF act
COc1ccc(NC(=O)Nc2ccc3c(c2)CC(=O)N([C@@H](C)CO)C[C@@H](C)[C@H](CN(C)C(=O)Nc2cccc4ccccc24)O3)cc1	3.4	/	0.0	/	/	/
C/C(=N\NC(=O)c1ccccc1C)c1ccc(NC(=O)c2cccs2)cc1	53.2*	/	/	/	6.8	14.4
COCC(=O)OCc1cc2cccc(C)c2[nH]c1=O	/	-13.7	0.1	41.9*	-4.9	2.8
CCN(CC)c1ccc(NC(=O)C2CCCC2)cc1	15.6	8.7	-0.7	1.8	0.7	/
CCCCOC(=O)N/N=C/C=C/c1ccccc1	51.4*	-1.3	-0.2	-1.2	2.0	32.6
CCc1nnc(NC(=O)c2ccc3ncsc3c2)s1	27.0	16.4	0.0	34.4*	3.2	45.2
OCCc1ccc(NCCc2cccs2)cc1	53.9*	3.3	0.2	3.3	6.6	/
CCC(=O)Nc1ccc2nc(C3CC3)n(Cc3ccccc3)c(=O)c2c1	/	/	/	/	3.8	?
CCN1[C@@H]2c3ccc(-c4cccnc4)c(=O)n3C[C@H]1[C@H](CO)[C@H]2C(=O)NC1CCCC1	/	-1.6	/	/	/	/
O=C(c1ccccc1)c1ccc(Cn2cc(-c3ccccc3)nn2)cc1	15.0	/	0.0	3.2	-2.1	28.8
O=C(Nc1ncccc1O)c1ccc(Oc2ccccc2)cc1	-1.2	-1.5	-0.1	37.2*	2.8	47.2
COc1ccc(CNC(=S)Nc2cccc(OC)c2)cc1	-8.0	-3.0	-0.1	-0.8	1.0	7.0
Cc1ccc([N+](=O)[O-])cc1N	/	-2.4	43.5*	-1.0	5.1	4.1
C[C@@H]1CN([C@@H](C)CO)C(=O)c2cccc(NS(=O)(=O)c3cccs3)c2O[C@@H]1CN(C)Cc1ccc2c(c1)OCO2	-0.4	-0.5	0.9	/	/	/
O=C(N/N=C1\CCc2ccccc21)c1ccncc1	/	2.9	0.2	19.7	3.3	59.5
Fc1ccccc1-c1ccc(/C=N/Nc2nc3ccccc3[nH]2)o1	/	7.8	-0.1	53.1*	4.2	13.1
Cc1nn(-c2ccccn2)c2c1-c1nc(N)ncc1CC2	?	/	/	29.6	3.8	110.2*
CC(=O)c1cc2c(cc1NC(=O)c1cc(C)nn1-c1ccccc1)OCO2	-0.7	34.2*	-0.3	-3.1	1.0	/
O=C(NC1CCCCC1)C(=O)c1c[nH]c2ccccc12	45.1*	-9.7	-0.3	?	2.3	66.0
O=C(C[C@@H]1C[C@@H]2c3cc(NC(=O)Cc4ccncc4)ccc3O[C@@H]2[C@@H](CO)O1)NCCN1CCCCC1	-3.0	-4.9	-0.2	/	/	/
CN(C)c1ccc(NC(=O)N2CCOCC2)cc1	55.1*	/	/	8.1	-1.4	23.1
O=C(Nc1ccccc1N1CCCCC1)c1ccc(F)cc1	-3.6	/	/	/	-1.0	-0.5
C[C@H](CO)N1C[C@H](C)[C@H](CN(C)C(=O)CN(C)C)Oc2cc(C#Cc3ccc(F)cc3)ccc2S1(=O)=O	1.4	20.2	-0.6	/	/	/
C/C(=N/NC(=O)c1ccccn1)c1ccc(O)cc1	24.9	-10.5	-0.1	?	4.3	65.6
CO[C@H]1CN(C)C(=O)c2cc(NC(=O)C3CC3)ccc2OC[C@H](C)N(C(=O)CN2CCOCC2)C[C@@H]1C	-5.1	-2.5	0.0	/	/	/
SMILES	esBAF inh	MLL AF4-AF9 inh	FGF22 binding	Wnt act	SMARCA2 activ	MITF act
C[C@@H]1CN([C@@H](C)CO)C(=O)c2cc(NC(=O)CCCN(C)C)ccc2O[C@H]1CN(C)C	-3.0	-3.9	-0.3	/	/	/
CC(=O)c1cn(Cc2ccccc2)c(=O)[nH]c1=O	/	0.5	43.4*	-1.5	-1.4	10.0
CCCC(=O)Nc1ccc2c(c1)C(=O)N(C)C[C@H](OC)[C@H](C)CN(Cc1ccccc1F)[C@@H](C)CO2	3.2	-0.8	0.0	/	/	/
O=C(N=Nc1c(O)[nH]c2ccccc12)c1cccs1	/	/	/	34.9*	3.0	15.6
CC(C)NC(=O)NCC[C@@H]1CC[C@@H](NC(=O)CCN2CCCCC2)[C@@H](CO)O1	-3.4	/	/	/	/	/
CCc1nnc(NC(=O)CSc2nc3[nH]ncc3c(=O)[nH]2)s1	-2.0	-2.3	43.8*	-9.6	-0.9	-5.9
COCC(=O)Nc1ccc(S(=O)(=O)Nc2onc(C)c2C)cc1	-8.3	-3.0	0.1	-25.4	-0.6	/
COc1ccc(-c2ccc3c(c2)[C@@H]2[C@@H](CCN2C(=O)NC2CCCC2)[C@H](CO)N3C)cc1	/	36.2*	/	/	/	/
COc1cccc(CSc2nc3ccccc3[nH]2)c1	54.4*	-0.2	-0.1	59.2*	2.9	73.7
Clc1cccc(-c2cc3nc4c(c(NCc5ccco5)n3n2)CCCC4)c1	44.2*	/	/	/	6.1	53.5
COc1ccc(CCNC(=O)C2CCN(S(=O)(=O)c3ccc(OC)c(OC)c3)CC2)cc1OC	5.7	-1.7	-0.2	0.4	2.7	-2.4
Brc1ccc(-c2noc(C3CCCCC3)n2)cc1	/	-4.0	0.1	55.5*	1.1	57.8
Cc1ccccc1/C(N)=N/OC(=O)c1ccc(F)cc1	48.5*	0.9	0.3	7.7	1.8	27.6
Cc1noc(C)c1NC(=O)N(C)C[C@@H]1Oc2c(NC(=O)C3CC3)cccc2C(=O)N([C@H](C)CO)C[C@@H]1C	-1.9	-1.9	0.1	/	/	/
C[C@H](CO)N1C[C@H](C)[C@@H](CN(C)S(C)(=O)=O)Oc2ccc(NS(=O)(=O)c3ccc(Cl)cc3)cc2CC1=O	-3.5	0.2	0.0	/	/	/
Cc1ccc(NC(=O)c2ccc(OC(=O)c3ccco3)cc2)cc1	53.9*	2.1	0.1	20.1	0.3	120.5*
O=C(O)c1ccc(N2C(=O)CCCC2=O)cc1	/	9.3	-0.2	4.0	-3.1	-16.5
COc1cccc(CN2CCN(C(=O)Nc3ccc([N+](=O)[O-])cc3)CC2)c1	/	3.3	43.0*	-0.8	-5.4	12.1
c1ccc(-c2cnc(-c3ccccn3)nn2)cc1	-15.3	3.5	-0.1	46.0*	6.8	48.8
Cc1noc(C)c1COC(=O)c1cc(C)n(-c2ccccc2)c1C	80.3*	/	/	/	3.0	/
Nc1nc2ccccc2n1C(=O)c1ccc(F)cc1	-63.4	-3.1	0.3	20.2	1.8	1.0
CCOc1ccc(C(NC(=O)c2ccco2)c2ccc(OC)c(OC)c2)cc1 (stereo unspecified)	/	/	/	-1.8	-2.4	-1.3
COc1cccc(NC(=O)c2cccc(NC(=O)c3ccco3)c2)c1	2.5	0.1	43.2*	-0.5	1.6	/

Screens from PubChem.
